Rows were chosen to be rich in hits. Some 2.2% of all compounds tested hit in one or more screens of this group.
Mito fusion yeast – inhibitors of mitochondrial division or activators of mitochondrial fusion; S. cerevisiae fusion-defective mutant growth rescue, CellTiterGlo 48 h; Potency, µM (series often up to 46.1 µM), actives largely listed as activators; 0.23% of 320,000 active; further: nearly all actives have a fitted effect of over 45% in size
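Read-out: ATP-based luminescence (CellTiterGlo, 10 min ambient) reporting growth of fusion-defective ts yeast after 48 hours at 37C on glycerol/ethanol YPEG medium in the presence of compound.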
aSyn yeast inh – rescues yeast growth from alpha-synuclein toxicity | 0.14% of 370,000 active | Yeast expressing alpha-synuclein, growth rescue, BacTiter-Glo, 24 h | Potency, µM (titrated, usually from 46.1 µM), hits mostly activators; further: nearly all actives have a fitted effect of over 65% in size
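Screening used galactose-induced yeast with toxic alpha-synuclein levels, exposed to compound for 24 hr at 30 deg C. Cell growth, read with BacTiter-Glo luminescence, gave the measured signal.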
ERG Ets-DNA blk – blocks human ERG Ets domain binding to DNA; P11308; fluorescence polarization, His-ERG Ets domain / labelled DNA; Potency, µM (titrated, usually from 76.9 µM), most hits filed as inhibitors; 0.028% of 370,000 active; AID 624246; active means well fitted inhibition curve with a large enough effect in the polarisation, with a control signal flat; inconclusive means small, poorly fitted or top-dose-only effect, or effect the other way, or a change in a side signal; inactive means no such curve, though single readings can be large or run the other way; the % refers to the polarisation;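 further: polarization taken with two DNA probes labelled with fluorescein and Texas red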
Target sequence (P11308 whole entry, looked up, the tested form may be a part): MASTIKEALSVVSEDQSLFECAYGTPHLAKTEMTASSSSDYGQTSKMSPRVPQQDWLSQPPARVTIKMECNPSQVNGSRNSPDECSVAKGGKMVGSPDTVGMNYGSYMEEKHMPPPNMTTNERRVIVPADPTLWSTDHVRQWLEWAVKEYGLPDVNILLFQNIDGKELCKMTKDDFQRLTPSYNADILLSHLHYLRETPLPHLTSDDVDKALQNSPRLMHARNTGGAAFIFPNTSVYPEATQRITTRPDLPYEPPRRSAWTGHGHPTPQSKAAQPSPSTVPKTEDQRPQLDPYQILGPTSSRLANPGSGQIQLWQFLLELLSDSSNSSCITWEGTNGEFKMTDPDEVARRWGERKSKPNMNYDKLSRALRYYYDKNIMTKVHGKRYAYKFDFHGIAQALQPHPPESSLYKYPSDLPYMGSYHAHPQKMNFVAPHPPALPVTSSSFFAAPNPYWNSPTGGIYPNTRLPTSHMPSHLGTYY
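His-tagged ERG Ets domain (1 uM in the protein solution; 300mM KCl, 50mM Tris-HCl, 1mM EDTA, 1mM DTT, pH 7.5) received compound, then a probe mix of 5 nM fluorescein-DNA and 100nM Texas-615-DNA. Fluorescence polarization was read for both dyes.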
Abeta yeast res – A-beta toxicity reversal in yeast. 0.063% of 410,000 active. Potency, µM (doses to about 46.1 µM), hits mostly activators. yeast expressing A-beta42, growth rescue, OD600, 48 h; response scale: 0% DMSO, 100% iron-clioquinol control; further: nearly all actives have a fitted effect of over 55% in size
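Growth rescue measured by 600 nm absorbance after 48 h yeast culture at 30 C with compound. Values normalized between DMSO and an equimolar ferric chloride plus clioquinol control.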
FUS yeast rescue – suppressors of FUS proteinopathy in yeast; 0.24% of 390,000 active; S. cerevisiae FUS-expressing, growth rescue, OD600, 24 h; AID 1347120; Potency, µM (series often up to 76.6 µM), most hits filed as activators; further: nearly all actives have a fitted effect of over 55% in size
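Restored growth of FUS-toxic S. cerevisiae, read as 600 nm absorbance after 24 h at 30C in galactose medium (starting OD 0.005). Controls CP55940 and DMSO.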
TDP43 rescue – TDP-43 toxicity inhibition in yeast; Potency, µM (titrated, usually from 46.1 µM), most hits filed as activators; TDP-43 expressing yeast growth rescue, BacTiter-Glo, 24 h; 1.8% of 410,000 active; AID 652104; further: nearly all actives have a fitted effect of over 50% in size
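Readout is BacTiter-Glo luminescence of cell growth, so inhibitors register as activators. TDP-43-expressing yeast at OD600=0.02 in galactose medium, after raffinose pregrowth to mid-log, were incubated with compound for 24 hr at 30 deg C.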
A number is an active result; - = inactive; ? = inconclusive; . = not tested or not shown; [ ] = another dose, or the depositor's remark. Unless noted, the call rests on the fitted dose curve; in most records, active means well fitted curve in the direction sought with a large enough effect; inconclusive means small, poorly fitted or top-dose-only effect, or another doubt; inactive means no such curve, though single readings can be large; an effect the other way counts as inactive or inconclusive.

SMILES	Mito fusion yeast	aSyn yeast inh	ERG Ets-DNA blk	Abeta yeast res	FUS yeast rescue	TDP43 rescue
CC(=O)c1ccc(Nc2nc(C)cc(C)n2)cc1	-	-	-	-	-	-
O=C1C=C(c2ccccc2)OC(c2ccccc2)O1 (configuration not stated)	-	-	-	-	-	12.6µM
COc1ccc(Nc2nc3ccccc3nc2C)cc1	-	-	.	-	-	-
COc1ccc(C)cc1NC(=O)COC(=O)c1ccc2c(c1)OCO2	-	-	-	-	-	-
Cc1sc2ncn(CC(=O)Nc3ccc(F)cc3Cl)c(=O)c2c1S(=O)(=O)N1CCN(c2ncccn2)CC1	.	.	-	-	-	-
CC1CN(C(=O)c2cccc(COc3ccccc3Cl)c2)CC(C)O1 (configuration not stated)	-	-	-	-	-	-[0.397 µM]
O=C(c1ccc(Cl)cc1)N1CCN(c2ccccn2)CC1	.	.	.	.	-	.
Cc1ccc2onc(CC(=O)N3CCN(c4cc(Cl)ccc4C)CC3)c2c1	.	.	-	-	-	?
CCC12CN3CC(C)(CN(C1)C3c1c(C)[nH]c3ccccc13)C2=O (configuration not stated)	.	.	-	-	-	-
Cc1cc(NC(=O)CN(C)S(=O)(=O)c2ccc3c(c2)CCC(=O)N3)ccc1Br	.	.	-	-	-	-
COc1ccc(OCC(=O)NCc2ccc3c(c2)CCN3C(=O)c2ccccc2)cc1	.	.	-	-	-	25µM
Clc1ccc2nc(-c3ccccc3)c(Cc3ccccc3)n2c1	.	-	.	-	-	-
Cc1nc2c(-c3ccccc3)c(C)nn2c(C)c1CCC(=O)N1CCN(c2ccccc2)CC1	.	.	-	-	-	12.6µM
COc1cccc(C(NC(C)=O)c2nc(/C=C/c3ccccc3)cs2)c1 (configuration not stated)	.	-	.	-	?	?
CCCC(=O)OC1=C(C(C)=O)N(Cc2ccccc2)S(=O)(=O)c2ccccc21	.	.	-	-	-	11.2µM
COc1ccc(-c2nnc(SCC(=O)Nc3ccccc3OC)o2)cc1	-	-	-	-	-	?
Cc1c(C(=O)N(Cc2ccc(Cl)cc2)C2CCS(=O)(=O)C2)oc2ccccc12 (configuration not stated)	14.1µM	?	-	-	?	?
O=C1Nc2ccccc2C1Cc1ccc(Br)cc1 (configuration not stated)	.	.	-	?	-	15.8µM
O=C(C1CCCN1S(=O)(=O)c1ccc(Cl)s1)N1CCc2ccccc2C1 (configuration not stated)	.	.	.	.	-	.
CCc1nc(C)cn1S(=O)(=O)c1ccc(Cl)c(Cl)c1OC	.	.	-	-	-	?
Cc1ccc(-n2ncc(C(=O)Nc3ccc4c(c3)OCO4)c2C2CCN(C(=O)OC(C)(C)C)CC2)cc1	.	.	-	-	28µM	-
O=C(O)CC1(CC(=O)Nc2ccc3sccc3c2)CCCCC1	-	-	-	-	-	7.9µM
CCCOc1cccc(C(=O)N(Cc2ccccc2)C2CCS(=O)(=O)C2)c1 (configuration not stated)	-	-	-	-	-	-
Cc1sc2nc(COC(=O)CNC(=O)c3ccccc3Cl)[nH]c(=O)c2c1C	.	.	.	.	-	.
S=C(N/N=C/c1ccc2ncccc2c1)Nc1ccccc1	-	-	-	?	-	13µM
SMILES	Mito fusion yeast	aSyn yeast inh	ERG Ets-DNA blk	Abeta yeast res	FUS yeast rescue	TDP43 rescue
COc1ccc(NC(=O)c2nc(SC)ncc2Cl)cc1	-	-	-	-	-	20µM
COc1ccc(C(=S)N2CCN(c3ccccc3Cl)CC2)cc1OC	-	-	-	-	-	11.2µM
COc1cccc(-c2nn(C)c3sc(C(=O)Nc4ccc5c(c4)OCCO5)cc23)c1	-	-	-	-	-	-
CCCOC(=O)c1c(N)sc(C(=O)OCC)c1C	-	-	-	-	-	7.9µM
Cc1ccc(Nc2c(N)c(=O)oc3ccccc23)cc1	-	-	-	-	-	14.1µM
CCOC(=O)[C@H]1[C@H]2COc3ccc(Br)cc3[C@@H]2N2C(=O)c3ccc(F)cc3NC(=O)[C@@]12C	?	-	-	-	-	-
COc1ccc(OC)c(NC(=O)c2nc(S(=O)(=O)Cc3ccc(F)cc3)ncc2Cl)c1	.	.	-	-	-	3.16µM
C/C(=N\O)C(=O)C(CN1CCCCC1)CN1CCCCC1	-	14µM	?	-	-	-
Cc1ccccc1OCCC(=O)Nc1ccc(F)c(Cl)c1	-	-	-	-	-	14.1µM
Cc1ccccc1-c1cc2c(c3c1ccn3C)C1CCC2O1 (configuration not stated)	.	-	.	?	-	11µM
Nc1cccc2cccnc12	.	-	.	.	.	.
COCC(=O)N(C)C[C@H]1Oc2ncc(C#C[C@H](C)O)cc2C(=O)N([C@@H](C)CO)C[C@H]1C	.	-	.	-	-	-
O=C(CN1CCN(c2ccc(O)cc2)CC1)Nc1ccc(S(=O)(=O)N2CCCC2)cc1	.	-	-	-	-	-
CC(C)(C)C(=O)NC(=S)Nc1ccc(C(F)(F)F)cc1	-	-	-	13µM	-	-
O=c1c(Cl)c(Cl)cnn1Cc1ccc(F)cc1	-	-	-	-	-	20µM
Cc1sc2nc(CSc3ccccc3)nc(N3CCOCC3)c2c1C	-	-	-	-	-	11µM
COc1cccc(CNc2nc3cc(-c4cscc4C)sc3c(=O)n2C)c1	.	?	.	-	?	20µM
COc1ccc(NC(=O)c2ccco2)cc1NC(=O)COc1cc(C)ccc1C(C)C	.	.	-	-	-	-
Cc1ccnc(NC(=O)CNC(=O)c2cccs2)c1	-	-	-	-	-	-
CCOC(=O)CS(=O)(=O)c1nc(-c2ccccc2)cc(C(F)(F)F)n1	-	-	-	-	-	22.4µM
COc1cc(NC(=O)CSc2nc3ncccc3o2)cc(OC)c1	.	.	-	-	-	-
